# Compound activity deposited in PubChem by National Center for Advancing Translational Sciences (NCATS).
# IL1B secr inh: inflammasome signaling inhibition, IL-1 beta readout. THP-1 LPS/ATP IL-1B secretion, AlphaLISA, 16 h; hits give low values. activity change, % at 57.5 µM. 360,000 tested, 4.7% active; in the data active = activity change below about -50%; inconclusive = mostly about -30% to -49%; also: % is scaled to controls: 0 for no effect and ±100 for the full control effect
#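 THP-1 cells pretreated 1 hr with compounds (up to 57.5 uM final), then stimulated with LPS (250 ng/mL final) plus ATP (1.25 mM final); secreted IL-1B measured by AlphaLISA after 16 hr, decreased signal indicating inhibition.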
# TGFb inhibitor: TGF-b pathway inhibition | HepG2 CAGA-GFP TGF-b/SMAD3 reporter, GFP fluorescence, 18 h; TGF-beta stimulated, 500 pg/mL final | Potency, µM (doses to about 46.1 µM), without a hit: at the top dose activity, negative = inhibition, usual class: inhibitors | 410,000 tested, 1.2% active; also: potency is read from the fitted curve at half-maximal effect; % is scaled to controls: 0 for no effect and ±100 for the full control effect; nearly all actives have a fitted effect of over 65% in size
#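 HEPG2 CAGA-GFP, 1000 cells/well; 2 h settle, 37 C; cpd via pin tool; TGF-b 500 pg/mL final; 18 h, 37 C; GFP imaging ex488/em500-530; %Activity normalised to -TGF-b and +DMSO controls; CRC fit, curve class.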
# HepG2 viability: HepG2 cytotoxicity, counter-screen for TGF-b inhibitors. HepG2 CAGA-GFP viability, ATP luminescence, 18 h. Potency, µM (top dose mostly 46.1 µM), for inactives: at the highest dose activity change, negative = cytotoxicity, usual class: cytotoxic. 410,000 tested, 0.76% active; also: potency is read from the fitted curve at half-maximal effect
#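 CellTiter-Glo luminescence gave cytotoxicity after 18 hours at 37 degrees C. The cells were HepG2 CAGA-GFP in 1% FBS DMEM, stimulated with 500 pg/mL TGF-beta after compound addition. %Activity was normalised to no-cell wells (complete cell-killing) and DMSO (no toxicity), and curves were fitted and classified.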
# TDP1 cell CPT: growth inhibition of DT40 Tdp1-/-;hTDP1 cells with camptothecin (screen for TDP1 inhibitors); chicken DT40 Tdp1-/-;hTDP1 cells + 20 nM CPT, ATP luminescence, 48 h; Potency, µM (highest dose often 46.2 µM), inactives show top-dose activity change, negative = growth inhibition, hits mostly inhibitors; 420,000 tested, 12% active; also: potency is read from the fitted curve at half-maximal effect; % is scaled to controls: 0 for no effect and ±100 for the full control effect; nearly all actives have a fitted effect of over 55% in size
#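 Cell growth measured by CellTiter-Glo luminescence after a minimum 48 h, 37 C compound exposure with 20 nM CPT in Tdp1-knockout DT40 cells stably expressing hTDP1, seeded 400/well; qHTS titration format.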
# DT40 TDP1 no CPT: qHTS for Inhibitors of human tyrosyl-DNA phosphodiesterase 1 (TDP1): qHTS in cells in absence of CPT; DT40 Tdp1-/- hTDP1 cells, no CPT, ATP luminescence, 48 h; Potency, µM (titrated, usually from 46.2 µM), without a hit: at the highest dose activity change, negative = growth inhibition, most hits filed as inhibitors; 420,000 tested, 15% active; AID 686978, 2013; also: potency is read from the fitted curve at half-maximal effect; % is scaled to controls: 0 for no effect and ±100 for the full control effect; nearly all actives have a fitted effect of over 55% in size
#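 No-CPT arm: Tdp1-/-;hTDP1 DT40 cells (400/well) plus compounds, incubated ≥48 hr at 37 °C. Readout CellTiter-Glo luminescence.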
# S-ASM inh: blocks human secretory acid sphingomyelinase | P17405 | placental ASM, HMU-PC fluorogenic substrate, 60 min | Potency, µM (series often up to 57.5 µM), inactives show at the top dose activity change, negative = inhibition, hits mostly inhibitors | 340,000 tested, 0.006% active; also: potency is read from the fitted curve at half-maximal effect
#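 Fluorogenic HMU-PC substrate (9 uM final) is turned over by placental ASM in 60 min at 37 C after a 10 min compound preincubation. Reaction ended by alkaline stop (pH 10), with fluorescence read at 386/447 nm.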
# Active calls of the source: *; ? = inconclusive; . = not tested or not shown. Most compounds without a hit are left out; they make up all but 19% or so of the library. Unless noted, calls follow the shape of the dose curve; as a rule, active = well fitted curve in the direction sought with a large enough effect; inconclusive = small, poorly fitted or top-dose-only effect, or another doubt; inactive = no such curve, though single readings can be large; an effect the other way counts as inactive or inconclusive.
SMILES,IL1B secr inh,TGFb inhibitor,HepG2 viability,TDP1 cell CPT,DT40 TDP1 no CPT,S-ASM inh
CC(=O)N1CCN(C(=S)c2ccc(Cl)cc2)CC1,9,4%,10%,5%,-3%,2%
NCCSC1CC(=O)N(Cc2ccc(F)cc2)C1=O (stereo not given),6,?,5%,-19%,-1%,3%
C=CCn1c(O)c(N=NC(=S)Nc2cccc(C)c2)c2ccccc21,-6,?,2%,2.1µM*,1.8µM*,-23%
Cc1nc2c(C(=O)NCc3ccccc3Cl)cnn2c(C)c1Cc1c(F)cccc1Cl,.,-22%,6%,8.2µM*,8.2µM*,.
CNC(=O)C1(C)Cc2c(-c3ccc4c(c3)OCO4)ccnc2O1 (stereo not given),30,1%,-28%,?,?,.
CC(NC(=O)CNC(=O)c1sc2ccccc2c1Cl)c1ccc(S(N)(=O)=O)cc1 (stereo not given),-21,?,-18%,-2%,-17%,2%
COC(=O)c1ccn(-c2nc(-c3ccc(Cl)cc3)cc(C(F)(F)F)n2)n1,.,3%,-19%,?,?,.
COCCCN=Cc1c(C)[nH]n(-c2ccc(Br)c(C)c2)c1=O,9,?,-30%,?,?,-2%
COc1ccc(N(Cc2cc3ccccc3[nH]c2=O)S(=O)(=O)c2ccccc2)cc1,0,?,-18%,?,18µM*,-10%
CC(=O)Nc1ccc(S(=O)(=O)N(Cc2cc3ccc(C)cc3[nH]c2=O)CC2CCCO2)cc1 (stereo not given),-9,13%,-5%,-21%,?,-3%
Clc1cccc(-c2cccc3nccn23)c1Cl,-16,-25%,-5%,?,?,.
COc1ccc(-c2noc(CCC(=O)Nc3cc(OC)ccc3OC)n2)cc1,-6,?,-10%,-25%,21µM*,-8%
COC(=O)NNC(=O)c1ccc(Cl)cc1Cl,-4,1%,17%,-26%,11%,2%
NC(=O)c1sc2nc3c(cc2c1N)CCCCCC3,-97*,48%,30%,?,?,292%
COc1cccc(CN2C(=O)CN(C3CCCCC3)C(=O)C2c2ccc(OC)c(OC)c2)c1 (stereo not given),.,?,-38%,?,?,.
O=C(CC(=O)c1ccccc1)CS(=O)(=O)c1ccccc1,-4,-1%,-2%,?,?,-2%
O=C(Nc1nc(C2C3CC4CC(C3)CC2C4)cs1)c1cc2cc([N+](=O)[O-])ccc2oc1=O (stereo not given),12,?,1%,12µM*,9.2µM*,5%
COc1ccc(N(CC(=O)N2CCc3ccccc3C2)S(=O)(=O)c2ccc(C)cc2)cc1Cl,.,2%,-2%,?,16µM*,.
CCOC(=O)CC1NCCc2c1[nH]c1ccc(OC)cc21 (stereo not given),14,6%,-7%,8%,?,-2%
CN1CCS/C1=C/C=C1/SC(=S)N(Cc2ccccc2)C1=O,-2,157%,1%,?,?,-27%
O=C(c1c(F)cccc1F)N(C1CCCCC1)C1CCCCC1,48,?,-33%,?,18µM*,-4%
Cn1c(=O)c2c(nc(NCc3cccnc3)n2Cc2ccc(Cl)cc2)n(C)c1=O,?,3%,-40%,?,5.8µM*,-2%
Cc1cc(NCC2CCCCC2)nc2ccccc12,-100*,10%,-51%,?,23µM*,22%
